From PubChem BioAssay (NCATS)
Several values for one entry are separate records, joined by “and”; a condition that tells them apart may be missing. Identical values can stand only once. Inconclusive results are not listed. Unmarked numbers belong to inactive results. Activity calls are given as the source filed them. Calls come from the whole dose curve; as a rule, active = well fitted activation curve with a large enough effect; inconclusive = small, poorly fitted or top-dose-only effect; inactive = no such curve, though single readings can be large or run the other way.

Each compound was assayed against Cellular tumor antigen p53 (Homo sapiens) (UniProt P04637) (assay: Primary qHTS for small molecule compounds that upregulate eGFP-tagged delta133p53alpha (in N-terminal) cells. (AID 2060322; note: nearly all actives have a fitted effect of over 75% in size;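 for activation: cells pre-induced with doxycycline then dosed without doxycycline; series mostly up to about 56 µM; 0% = DMSO vehicle and 100% = reference activator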)). Settings: NCI-H358 eGFP-delta133p53alpha fluorescence, 24 h; activation: active compounds read high.
Sequence of Cellular tumor antigen p53 (Homo sapiens) (P04637 whole entry, looked up): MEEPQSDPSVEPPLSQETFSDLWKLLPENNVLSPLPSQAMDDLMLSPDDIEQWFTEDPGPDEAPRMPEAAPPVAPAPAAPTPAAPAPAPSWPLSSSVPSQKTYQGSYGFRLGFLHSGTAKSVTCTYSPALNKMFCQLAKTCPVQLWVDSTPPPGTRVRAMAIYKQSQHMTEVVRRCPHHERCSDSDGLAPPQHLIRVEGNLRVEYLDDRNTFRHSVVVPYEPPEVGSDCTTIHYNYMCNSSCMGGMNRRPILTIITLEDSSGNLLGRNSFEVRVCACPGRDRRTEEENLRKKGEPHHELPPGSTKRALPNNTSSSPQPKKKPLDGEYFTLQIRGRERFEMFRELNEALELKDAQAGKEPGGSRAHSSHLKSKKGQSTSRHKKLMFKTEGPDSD
Procedure, shortened: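 NCI-H358 cells pre-induced 24 h with 10 ng/ml doxycycline for eGFP-delta133p53alpha, plated dox-free and exposed 24 h at 37C to titrated compounds. Fixed, Hoechst-stained; gated GFP peak intensity by laser scanning cytometry, normalized to DMSO (0%) and 57.5 uM 5-azacytidine (100%).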
Potency is the fitted concentration of half-maximal effect.

| SMILES | activation | Potency |
| --- | --- | --- |
| CCOC(CN1C(=O)[C@](CC(=O)Nc2ccc(C)cc2)(NC(=O)Nc2ccc(C)cc2)c2ccccc21)OCC | 0.237% |  |
| Cc1nc2ccc(C(=O)N3CCC4(CC3)CC(=O)c3c(cnn3C(C)C)C4)cc2[nH]1 | 23% |  |
| CC(C)C(C)C=CC(C)C1CCC2C3=CC=C4CC(O)CCC4(C)C3CCC21C (stereo unspecified) | 11% |  |
| CC[C@H](C)n1cc(C)c2c(C(=O)NCc3c(C)cc(C)[nH]c3=O)cc(-c3ccc(N4CCNCC4)nc3)cc21 | -13% |  |
| CN(C(Cc1ccc(OS(=O)(=O)c2cccc3cnccc23)cc1)C(=O)N1CCN(c2ccccc2)CC1)S(=O)(=O)c1cccc2cnccc12 (stereo unspecified) | 8.08% |  |
| O=c1cc(-c2ccccc2)oc2cc(O)c(O)c(O)c12 | -1.25% |  |
| O=C(O)c1c(Cl)c(Cl)c(Cl)c(Cl)c1-c1c2cc(I)c(=O)c(I)c-2oc2c(I)c(O)c(I)cc12 | -18.2% |  |
| N#CC(c1ccc(Cl)cc1)c1c(Cl)cc(-n2ncc(=O)[nH]c2=O)cc1Cl (stereo unspecified) | -23% |  |
| CCc1nc(N)nc(N)c1-c1ccc(Cl)cc1 | -15.9% and -12.3% |  |
| C[N+](C)([O-])CCNc1ccc(NCC[N+](C)(C)[O-])c2c1C(=O)c1c(O)ccc(O)c1C2=O | 9.32% |  |
| COc1cc2c(cc1Cc1cccc(Cl)c1F)c(=O)c(C(=O)O)cn2[C@H](CO)C(C)C | -15% |  |
| Cc1cc2c(F)c(Oc3ncnn4cc(OC[C@@H](C)O)c(C)c34)ccc2[nH]1 | -34.1% |  |
| O=C(c1ccc(F)cc1)N1CCC[C@H](c2nc(-c3ccc(F)cc3)no2)C1 | 6.17% |  |
| CCCCc1oc2ccccc2c1C(=O)c1cc(I)c(OCCN(CC)CC)c(I)c1 | -16.4% and -32.6% |  |
| Cc1cccc(CN2CCN(C(c3ccccc3)c3ccc(Cl)cc3)CC2)c1 (stereo unspecified) | 5.02% and 0.39% |  |
| Nc1[nH]c(=O)ncc1F | 10.9% and -17.3% |  |
| CN[C@@H](C)C(=O)N[C@H]1CCCC[C@H]2CC[C@@H](C(=O)N[C@@H](c3ccccc3)c3cn(CCCCc4ccc(CCCCn5cc([C@@H](NC(=O)[C@@H]6CC[C@@H]7CCCC[C@H](NC(=O)[C@H](C)NC)C(=O)N76)c6ccccc6)nn5)cc4)nn3)N2C1=O | 16.4% |  |
| Clc1ccc(COC(Cn2ccnc2)c2ccc(Cl)cc2Cl)c(Cl)c1 (stereo unspecified) | -18.8% |  |
| O=C1CCc2ccc(OCCCCN3CCN(c4cccc(Cl)c4Cl)CC3)cc2N1 | -4.19% |  |
| Cc1ccc(NC(=O)c2ccc(CN3CCN(C)CC3)cc2)cc1Nc1nccc(-c2cccnc2)n1 | -19.4% and -18.4% and -2.86% |  |
| Nc1nc(N)c2nc(-c3cccc(O)c3)c(-c3cccc(O)c3)nc2n1 |  | 24.3 µM (active) |
